HSP90 inh: blocks HSP90-mediated luciferase refolding in reticulocyte lysate; Rabbit reticulocyte lysate, luciferase refolding luminescence, 3 h; inhibition, % at 5.6 µM; 290,000 tested, 0.91% active; AID 1789;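 active = inhibition above the screen-wide mean plus 3 SD, computed separately per campaign, cut at about 16% in these data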;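 also: inhibitors lower the luminescence because luciferase stays unfolded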
Platelet DG rel: platelet dense granule release activity; human platelet-rich plasma, SFLLRN dense granule ATP release, luminescence; inhibition, %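 (compounds screened at 7.5 µM in platelet-rich plasma)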; 300,000 tested, 0.22% active; AID 1663;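 active = mean replicate score, as percent of positive control, at or above 50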
SENP8 block-1: blocks the human protease SENP8; Q96LD8; purified SENP8, Z-RLRGG-aminoluciferin cleavage, luminescence; inhibition, % at 10 µM; 330,000 tested, 1.2% active; in the data active = inhibition above about 50%
Target sequence (Q96LD8 whole entry, looked up): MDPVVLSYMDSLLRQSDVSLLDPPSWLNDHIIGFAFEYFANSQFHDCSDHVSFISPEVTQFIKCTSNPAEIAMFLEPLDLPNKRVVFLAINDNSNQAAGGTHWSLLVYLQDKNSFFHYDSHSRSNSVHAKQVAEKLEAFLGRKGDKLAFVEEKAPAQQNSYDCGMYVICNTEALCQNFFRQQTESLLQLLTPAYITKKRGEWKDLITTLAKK
SENP8 block-2: blocks human SENP8 cleavage of Nedd8 substrate. Q96LD8. recombinant SENP8, Nedd8 substrate fluorescence. inhibition, % at 20 µM. 360,000 tested, 0.64% active; in the data active = inhibition mostly above about 40%, no sharp cut-off; inactive = mostly below about 27%
SENP6 inh: inhibitors of human SENP6 protease. Recombinant SENP6 catalytic domain, aminoluciferin luminescence. inhibition, % at 10 µM. 330,000 tested, 1.8% active;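 active = inhibition above about 50% at the single tested dose, limit read from the data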
SENP7 inh: SENP7 protease inhibition | Q9BQF6 | recombinant SENP7, Z-RLRGG-aminoluciferin luminescence, 40 min | inhibition, % at 5 µM | 330,000 tested, 1.5% active | AID 434973;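 active = inhibition above about 50% at the single test dose, limit read from the data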
SENP8 conf: human SENP8 inhibition, confirmed; shares compounds with SENP7 inh; Recombinant SENP8, Z-RLRGG-aminoluciferin luminescence, 60 min; inhibition, % at 12.5 µM; 6,200 tested, 40% active;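 active = mean inhibition across replicates above about 50%, limit read from the data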
SENP6 confirm: human SENP6 inhibition, confirmed; 6,200 tested, 58% active; inhibition, % at 12.5 µM; recombinant SENP6, Z-RLRGG-aminoluciferin luminescence; shares compounds with SENP7 inh; AID 488915
SENP7 confirm: human SENP7 inhibition, confirmed; recombinant SENP7, Z-RLRGG-aminoluciferin luminescence, 40 min; shares compounds with SENP7 inh; 6,200 tested, 69% active; AID 488917; inhibition, % at 12.5 µM
Casp3 select: inhibits human caspase-3 in SENP selectivity test; shares compounds with SENP7 inh; purified caspase-3, Z-DEVD-aminoluciferin luminescence, 60 min; inhibition, % at 12.5 µM; 6,200 tested, 60% active; AID 488918;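 active = mean inhibition above about 50%, limit read from the data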
Target sequence (P42574 28-227 limits assumed): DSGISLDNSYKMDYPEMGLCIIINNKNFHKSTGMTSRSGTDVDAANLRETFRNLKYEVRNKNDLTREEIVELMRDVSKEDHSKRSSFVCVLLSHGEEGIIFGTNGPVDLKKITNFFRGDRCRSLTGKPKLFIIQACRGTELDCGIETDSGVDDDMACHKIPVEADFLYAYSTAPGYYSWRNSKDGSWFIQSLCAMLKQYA
SENP luc ctr: counter-screen for SENP inhibitors: luminescence interference | shares compounds with SENP7 inh | Pre-incubated SENP8/Z-RLRGG-aminoluciferin, luciferase luminescence interference | inhibition, % at 12.5 µM | 6,200 tested, 39% active | AID 488919;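 active = mean inhibition above about 50% when retested at one dose, limit read from the data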
Hits are given with their value; – = inactive; · = not tested or not shown. In the library only some 2.8% were active in any assay of this set; here they are far more common.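 The calls were made as follows, unless noted: active = mean inhibition above about 50% in the one-dose retest (limit read from the data); inactive = the rest.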

SMILES	HSP90 inh	Platelet DG rel	SENP8 block-1	SENP8 block-2	SENP6 inh	SENP7 inh	SENP8 conf	SENP6 confirm	SENP7 confirm	Casp3 select	SENP luc ctr
O=C(NCc1ccccc1)C(CCc1ccccc1)n1c(=O)c(-c2ccccc2)nc2ccccc21 (stereo not given)	·	·	·	–	·	·	·	·	·	·	·
O=C(Nc1ccccc1)c1cc2ccc3ccccc3c2s1	–	–	–	–	–	69.3	–	–	–	–	–
O=C(Nc1ccccc1)C(=O)c1c[nH]c2ccccc12	–	–	89	–	93	97	86	90	100	85	–
Cc1ccnc(NC(=O)c2cc3cc(F)ccc3s2)c1	–	–	73.1	–	87.1	73.1	78.8	78.2	94.8	72.6	59.6
COc1ccc(OC)c(S(=O)(=O)N2CCC(C(=O)NCc3ccc4c(c3)OCO4)CC2)c1	–	–	–	–	–	–	·	·	·	·	·
CC(C)(C)NC(=S)Nc1ccc(Nc2ccccc2)cc1	–	–	–	–	–	50.5	–	–	–	–	–
O=C(Oc1ccc(-c2cnc3ccccc3n2)cc1)c1ccc(Br)o1	–	–	–	–	51	75	–	–	–	64	–
Cc1cc(C(=O)Nc2ccccc2)oc1C	–	–	–	–	64	–	58	55	87	83	61
O=[N+]([O-])c1ccc(/C=N/n2cnc3ccccc32)s1	–	–	–	–	73	–	–	–	–	–	–
COc1ccc(CCNC(=O)CCC2COc3ccccc3O2)cc1OC (stereo not given)	–	–	–	–	–	–	·	·	·	·	·
[O-][n+]1cccc2c(Br)cc(Br)c(O)c21	–	–	–	–	81	–	–	–	–	–	–
CC1CCCCN1S(=O)(=O)c1ccc(C(=O)Nc2sccc2C(N)=O)cc1 (stereo not given)	–	–	86	–	83	79	87	88	97	74	–
CC1=NN(c2ccc(C(=O)O)c(N)c2)C(=O)C1	–	–	–	–	–	–	·	·	·	·	·
COc1cccc(C(=O)Cn2c(=N)n(C)c3ccccc32)c1	–	–	–	–	64	–	–	–	–	–	–
COc1ccc(/C=N/OC(=O)Nc2ccccc2OC)cc1	–	–	72.0	–	–	81.0	–	86.6	–	83.1	–
Cc1ccccc1NC(=O)Nc1nc2ccc(S(C)(=O)=O)cc2s1	–	–	–	–	–	51	–	–	–	–	–
CCc1ccc(NC2=NC(C(=O)c3ccccc3)CC(=O)N2)cc1 (stereo not given)	–	–	–	–	–	–	·	·	·	·	·
CC(C)c1ccc(CN2CCSCC2)cc1	–	–	–	–	–	–	·	·	·	·	·
c1ccc(-c2noc(CN3CCOCC3)n2)cc1	–	–	–	–	–	–	·	·	·	·	·
O=C(Nc1ccc(O)cc1)C1CCCO1 (stereo not given)	–	–	–	–	–	60	–	–	–	–	–
CN=c1scc(-c2ccco2)n1/N=C/c1ccc(O)c(O)c1	17	–	56	–	68	–	59	63	86	–	62
Cc1[nH][nH]c(=O)c1C(c1ccc(N(C)C)c(Br)c1)c1c(C)[nH][nH]c1=O	–	–	–	–	–	–	·	·	·	·	·
COc1ccccc1/C=C1\SC(=O)N(CCC(=O)N2CCCCC2CCO)C1=O (stereo not given)	–	–	–	–	–	–	·	·	·	·	·
Cc1ccc(S(=O)(=O)NN=C2C(=O)C3CCC2C3Cl)cc1 (stereo not given)	·	·	·	–	·	·	·	·	·	·	·
Cc1ccccc1-c1nc2sc(-c3ccccc3)cc2c(=O)o1	–	–	–	–	80.0	84.5	–	–	–	–	–
SMILES	HSP90 inh	Platelet DG rel	SENP8 block-1	SENP8 block-2	SENP6 inh	SENP7 inh	SENP8 conf	SENP6 confirm	SENP7 confirm	Casp3 select	SENP luc ctr
O=C(OCc1ccc(Cl)c(Cl)c1)c1ccc[nH]1	–	–	–	–	59	–	54	51	82	–	71
Cc1cc(C)nc(NC(=O)c2cc3ccccc3o2)n1	–	–	–	–	–	–	·	·	·	·	·
CCOC(=O)c1sc(Nc2nc3ccc(OC)cc3s2)cc1C	–	–	–	–	–	–	·	·	·	·	·
Cc1[nH]n(-c2cccc(Cl)c2)c(=O)c1C=NCc1ccco1	–	–	–	–	52	–	–	–	–	–	–
CCOc1cccc(C(=O)Nc2nnc(-c3ccco3)s2)c1	–	·	60	–	68	73	–	–	–	–	–
c1ccc(-c2csc(Nc3ccc4c(c3)OCCO4)n2)cc1	–	–	90.9	–	95.5	91.2	94.6	95.3	100.7	73.5	84.2
COc1ccc(CC(N)c2csc(Nc3nncc4ccccc34)n2)cc1 (stereo not given)	·	·	·	–	·	·	·	·	·	·	·
O=C(CNC(=O)c1ccccc1Cl)N/N=C/c1ccc([N+](=O)[O-])s1	–	–	–	–	70	–	–	–	–	–	–
CCc1ccc(/C=N\NC(=O)c2ccc(Br)o2)s1	–	–	–	–	54.9	–	–	–	76.0	67.2	53.7
Cn1c(SCC(=O)Nc2cccnc2Cl)nc2ccccc21	·	·	–	–	–	–	·	·	·	·	·
CCn1c(SCC(=O)N(C)c2c(N)n(Cc3ccccc3)c(=O)[nH]c2=O)nnc1-c1cccs1	·	·	·	–	·	·	·	·	·	·	·
COCCn1c(=S)[nH]c2cc(C(=O)N3CC(C)CC(C)C3)ccc2c1=O (stereo not given)	–	–	–	–	–	–	·	·	·	·	·
CC(C)C[C@H]1CN(CCCC[C@@H]2CNC(=O)C(=O)N2CCc2ccccc2)C(=O)C(=O)N1CCc1ccccc1	·	·	·	–	·	·	·	·	·	·	·
Cc1ccc(/C=C(\C#N)C(=O)NC(C)C)o1	–	–	–	–	–	–	·	·	·	·	·
CCSc1nsc(NC(=O)Nc2ccc(F)cc2F)n1	–	–	–	–	52	–	–	–	65	–	–
C/C(=N\NC(=O)c1c[nH]c2ccccc12)c1ccccn1	–	–	–	–	–	–	·	·	·	·	·
CCOC(=O)c1ccc(N2CCN(C(=O)c3ccccc3)CC2)c(NC(=O)c2ccco2)c1	–	–	–	–	–	–	·	·	·	·	·
Cc1ccc(-c2csc(N3CCN(S(=O)(=O)c4ccc5c(c4)NC(=O)CO5)CC3)n2)cc1	–	–	–	–	–	–	·	·	·	·	·
Nc1ccc2nc(-c3ccccc3)cnc2c1	·	–	52	–	67	–	–	68	88	74	71
CNC(=O)c1[nH]nc2c1CCc1cc(OC)ccc1-2	–	–	–	–	–	–	·	·	·	·	·
